Among the data in PubChem BioAssay AID1220 (Sanford-Burnham Center for Chemical Genomics, 2008) are inhibition values, retold here.

In all, about 190,000 compounds went through this assay and about 1,300 (0.68%) were called active. Cut-off read from the data, not from the text of the source: active = inhibition above about 50%; inactive = the rest. For the sample, actives were picked, then their nearest neighbours and some compounds at random.

Chain of Mannose-6-phosphate isomerase (Homo sapiens) (P34949 whole entry, looked up): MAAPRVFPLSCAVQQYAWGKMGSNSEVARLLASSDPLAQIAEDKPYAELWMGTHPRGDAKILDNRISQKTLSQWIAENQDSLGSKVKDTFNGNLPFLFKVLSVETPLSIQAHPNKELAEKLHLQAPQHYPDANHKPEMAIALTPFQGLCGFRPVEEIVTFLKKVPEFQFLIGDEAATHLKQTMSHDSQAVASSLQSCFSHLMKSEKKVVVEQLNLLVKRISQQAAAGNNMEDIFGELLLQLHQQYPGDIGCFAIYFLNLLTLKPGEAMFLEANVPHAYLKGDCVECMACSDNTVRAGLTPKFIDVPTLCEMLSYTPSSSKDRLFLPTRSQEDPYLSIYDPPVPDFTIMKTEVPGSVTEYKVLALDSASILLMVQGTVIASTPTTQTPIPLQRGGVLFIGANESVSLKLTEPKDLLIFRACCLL

The test addresses Mannose-6-phosphate isomerase (Homo sapiens) (UniProt P34949). The experiment in a line: MPI inhibition at elevated mannose 6-phosphate – biochemical, fluorescence intensity, high mannose 6-phosphate, primary screen (AID 1220). As to conditions: recombinant PMI enzyme, coupled fluorescence intensity; at 20 µM; hits give high values.
One may read the inhibition as the drop in the measured response relative to a control, in per cent. For the molecule `CCCCOC(=O)c1cc(=O)[nH]c2ccccc12`, the inhibition is 6.8% (inactive). With `O=C1OC(Nc2ncccn2)c2ccccc21` (configuration not stated) the figure was 5.1% (inactive). As for `CCc1nc2ccccc2c(C(=O)Oc2cccc3cccnc23)c1C`, the inhibition is 7.3% (inactive). With `O=C(Oc1cccc2cccnc12)c1cccc(-n2cnnn2)c1` the figure was 27.9% (inactive); with `O=C1NC(=S)S/C1=C/c1ccc(N2CCOCC2)o1`, -14% (inactive); with `Cn1c(SCC(=O)Nc2cccc3ccccc23)nc(O)cc1=O`, 26.1% (inactive).

On to `CCn1cc(C(=O)N2CCc3ccccc32)c(=O)c2cc(S(=O)(=O)N3CCCCCC3)ccc21`, for which the inhibition was 5.7% (inactive). Regarding `O=C(/C=C/c1ccc(-c2ccccc2[N+](=O)[O-])o1)c1ccc(Br)cc1`, the inhibition is -32.8% (inactive). With `O=[N+]([O-])c1ccc(Oc2ccc(F)cc2Br)c2ccncc12` the figure was 50% (active); with `CCN(CC)c1ccc(/C=N/N2CCOCC2)c(O)c1`, 53.7% (active). With `O=C1c2ccccc2-c2onc3c(Oc4ccccc4)cc(O)c1c23` the figure was -4.7% (inactive); with `Cc1ccc(CN2CCCC(CO)(Cc3ccccc3C)C2)s1` (configuration not stated), 13% (inactive); with `O=S(=O)(Nc1cc(Sc2cccc3cccnc23)c(O)c2ccccc12)c1ccc(F)cc1`, 51.1% (active). Take `CCc1ccc2c(c1)c1nc(C)sc1n2CC(=O)OC`: the inhibition was 5.8% (inactive).

Regarding `COc1cccc(C=Nc2ccc(C)c(F)c2)c1O`, the inhibition is 15.7% (inactive). With `CCN(CC(=O)NC1CCS(=O)(=O)C1)C(=O)/C=C/c1cccs1` (configuration not stated) the figure was -0.6% (inactive); with `O=C(Nc1ccc2c(c1)OCCO2)c1ccc(Br)s1`, -2.3% (inactive); with `COc1cccc2c(=O)c3cccc(N)c3[nH]c12`, 65.6% (active). To `Nc1nnc(N2CCc3ccccc32)s1` belongs 6.2% (inactive); to `CNS(=O)(=O)c1ccc(NC(=S)Nc2ccc3c(c2)OCO3)cc1`, 55.7% (active); to `CCOc1cc(NC(=S)NCC2CCCO2)c(OCC)cc1NC(=O)c1ccc(OC)cc1` (configuration not stated), 35% (inactive).

On to `CCOC(=O)c1c(C)oc2c1C(=O)c1ccccc1C2=O`, for which the inhibition is -16.2% (inactive).

For `COc1ccc(-c2nnn(CC(=O)N(Cc3ccccc3Cl)C(C(=O)NCC3CCCO3)c3ccco3)n2)cc1OC` (configuration not stated), the inhibition is 23.8% (inactive). With `C=CCn1c(NC(=O)c2ccco2)c(S(=O)(=O)c2ccccc2)c2nc3ccccc3nc21` the figure was 34.3% (inactive). With `COc1cc(C)nc(N2CCC(C(=O)NC3CCCCC3)CC2)n1` the figure was 3.7% (inactive); with `COC(=O)c1ccccc1NC(=O)COc1ccccc1[N+](=O)[O-]`, -1.9% (inactive). To `CCOC(=O)c1c(C)c(C(=O)NCc2cccnc2)c(C)n1C` belongs -0.6% (inactive).
